The results in this text go back to PubChem BioAssay (NCI).

The panel holds about 83,000 compounds, 20% with a hit somewhere; the sample as a whole holds those more often.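 Plates (96-well) were seeded with cells, treated with compound at one concentration, and incubated for 48 hours before percent growth was determined.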 A number with no mark means an inactive call. The source made the active and inactive calls.

This test relates to HT29 colon. In words: NCI-60 one-dose screen, 48 h (100 = growth as untreated, 0 = no growth, -100 = all killed). The conditions noted are these: 10 µM unless noted. Here is the method:
Growth inhibition of the HT29 human tumor cell line is measured as a screen for anti-cancer activity. Cells are grown in 96 well plates and exposed to the test compound for 48 hours. Compounds are tested at a single concentration, which is 10^-5 M for most compounds. The reported endpoint is percent growth (GI% or GIPRCNT), where numbers from 0 - 100% represent growth inhibition, and numbers from -100% - 0 represent cell death. For example, a value of 40 represents 60% growth inhibition. A value of 0 means no net growth occurred over the course of the experiment. A value of -40 indicates 40% of cells at the beginning of the experiment died by the end of the experiment. A value of -100 means all cells are dead at the end of the experiment.
NCI-60 Human Tumor Cell Lines Screen was performed using the standard one-dose NCI protocol, which is described in more detail at https://dtp.cancer.gov/discovery_development/nci-60/default.htm.
Compounds with GIPRCNT values below 10 were considered active. Activity score was based on GIPRCNT using the following formula: […]
Score is 0 for GIPRCNT values of 100 or above, 50 for GIPRCNT values of 0, and 100 for GIPRCNT values of -100.
Take `CN(C)CCC(=O)Nc1ccc(-n2cc(-c3cccc(NC(=S)Nc4cccc(-c5cn(-c6ccc(NC(=O)CCN(C)C)cc6)nn5)c4)c3)nn2)cc1`: the growth was 28.4%.
With `CCSc1nc(Nc2ccc(S(=O)(=O)Nc3ccon3)cc2)c(C#N)c(-c2cccc(Br)c2)n1` the figure was 91.8%.
The result for `NS(=O)(=O)c1ccc(-n2ncc3c(N/N=C/c4ccccc4)ncnc32)cc1` reads 81%.
The result for `O=c1ncc(-c2ccc(C(F)(F)F)cc2)c(NC2CCCCCC2)[nH]1` reads 56.5%; that for `O=C(Nc1nc(-c2ccc(Cl)cc2)cs1)c1cc(-c2ccc(Br)cc2)nc2ccc(Cl)cc12`, 9.1% (active); that for `Cc1ccc(C2=NNC(c3sc(Cl)nc3Cl)C2)cc1` (stereo not given), 107%.
Turning to `CCOC(=O)C(Br)=P(c1ccccc1)(c1ccccc1)c1ccccc1`, the growth was 106%.
As to `COc1ccc2ncccc2c1Cc1c(OC)ccc2ncccc12`, the growth was 30%.
Regarding `COc1cc(/C=C/C(=O)C(C(=O)/C=C/c2ccc(OC(=O)CCNc3nnc(C)s3)c(OC)c2)C(=O)CCNc2nnc(C)s2)ccc1OC(=O)CCNc1nnc(C)s1`, the growth was -69% (active).
The result for `c1ccc(-c2n(Cc3ccc4ccccc4c3)cc[n+]2Cc2ccc3ccccc3c2)cc1` reads -83.8% (active).
With `COc1cccc(N2CCN(c3cccc(C)n3)CC2)c1` the figure was 94.9%; with `CC1=C([Se]CC(OC(=O)[C@@H](CSSC(C)(C)C)NC(=O)C(C)(C)C)C(=O)NCCCCCC(=O)OCc2ccccc2)C(=O)c2ccccc2C1=O` (stereo not given in full), -29.5% (active); with `Cc1sc2nc(NCc3ccccc3)[nH]c(=O)c2c1C`, 13.3%.
With `CCN(CC)c1ccc(/C=C/C(=O)c2cccc(NS(C)(=O)=O)c2)cc1` the figure was 5.36% (active); with `COc1ccc(-c2cc(-c3nnc(SCC(=O)Nc4ccc(C(C)=O)cc4)n3-c3ccccc3)c3ccccc3n2)cc1OC`, 94.7%; with `Nc1ccc(Oc2c(F)c(F)c(Oc3ccc(N)cc3)c(F)c2F)cc1`, 108%.
Consider `CC(C)=CCCC(C)c1ccc(C)c2c1OCN(CC1CCNCC1)C2` (stereo not given), for which the growth is -68.5% (active).
As to `O=C(Nc1ccccc1)P(=O)(O)c1ccccc1`, the growth was 114%.
With `Cn1c(=O)c2[nH]c(=S)n(Cc3ccccc3)c2n(C)c1=O` the figure was 111%.
The result for `O=C(Oc1ccccc1)C(Br)C(Br)c1ccccc1` (stereo not given) reads 54.5%.
The result for `COc1ccc(/C=C2/SC(=Nc3c(C)nn(-c4ccccc4)c3N)NC2=O)cc1` reads 16.6%; that for `COc1cc(/C=C\C(C)=N\Nc2ccccc2)ccc1O`, 108%; that for `CCc1ccc(-c2nc(SCC(=O)NC3CCCCC3)n[nH]2)cc1`, 101%.
As for `COc1ccc([N+](=O)[O-])c(S(=O)(=O)c2ccc(Cl)cc2)n1`, the growth was 73.7%.
The result for `O=C1Nc2ccc(Cl)cc2[C@@](C#CC2CC2)(C(F)(F)F)O1` reads 86.6%.
In the case of `Cc1ccc2c(c1)C(=O)/C(=C\Nc1ccc(C(N)=O)cc1)C(O)O2` (stereo not given), the growth is 105%.
The result for `Cc1nn2c(/C=C3/C(=O)Nc4cc(Cl)ccc43)c(-c3ccccc3)nc2s1` reads 36.6%.
The result for `COc1ccc(N2CCN(CC(=O)N3CCN(c4nnc(-c5ccccc5)c(-c5ccccc5)n4)CC3)CC2)cc1` reads 26.1%.
With `N#CC1c2ccccc2C=CN1C(=O)N(c1ccccc1)c1ccccc1` (stereo not given) the figure was 57.2%; with `C=C1CCC2C(C)(COC(=O)CC)C(OC(=O)CC)CCC2(C)C1C/C=C1/C(=O)OCC1OC(=O)CC` (stereo not given), -73.2% (active); with `O=C1CSC(c2ccccc2Cl)N1c1nnc(Cn2nnc3ccccc32)o1` (stereo not given), 81.2%.
With `COC(=O)c1cc2c(/C=C3/NC(=S)NC3=O)coc2n1C`, the growth was 116%.
On to `C(=C1c2ccccc2-c2ccccc21)c1ccncc1`, for which the growth is 8.42% (active).
With `CC[C@@H](c1ccc(O)c(O)c1)[C@@H](CC)c1ccc(O)c(O)c1` the figure was 95.4%; with `OC(c1cc(-c2cccc(Cl)c2)nc2ccccc12)C1CCCCN1` (stereo not given), -74.5% (active).
The result for `C[C@]12CC[C@H](O)CC1=CC[C@@H]1[C@@H]2CC[C@]2(C)C(c3cccnc3)=CC[C@@H]12` reads 24%.
The result for `COc1cccc(C=Nc2cc(C(C)C)c(O)cc2C)c1O` reads 103%; that for `O=C(Nc1ccc2c(c1)C(=O)c1ccccc1-2)c1ccccc1`, 35.8%; that for `CC(=O)N1N=C(c2ccc(Cl)cc2)CC1c1c(C)nn(-c2ccccc2)c1N(C)Cc1ccccc1` (stereo not given), 58.5%.
As to `CCCCCc1c(C)[nH]c(/C=C2\N=C(c3ccc[nH]3)C=C2Oc2ccccc2)c1C`, the growth is -56.9% [100 µM] (active).
